Screening results (PubChem BioAssay)
Most compounds without a hit are left out; they make up all but 1.5% or so of the library.
TLR4-MyD88 BLA: inhibitors of TLR4-MyD88 association in cells, primary screen, cell-based, HeLa CL3-4, BLA complementation, FRET ratio; HeLa CL3-4 TLR4/MyD88 BLA complementation; AID 861, 2007; 200,000 compounds, 0.18% hits; inhibition, % at 8.4 µM; Toll-like receptor 4 (Homo sapiens) + Myeloid differentiation primary response protein …; in the data active = inhibition above about 25%;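 note: 0% = vehicle and 100% = reference inhibitor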
ABHD5 PLIN5 PPI: ABHD5-PLIN5 interaction inhibitors, primary screen, cell lysate, split luciferase complementation, luminescence; Perilipin-5 (Homo sapiens) + 1-acylglycerol-3-phosphate O-acyltransferase ABHD5 (Homo …; Split G. princeps luciferase complementation, 4 h; inhibition, % at 4 µM; 360,000 compounds, 0.78% hits; AID 602281, 2012;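 active = inhibition above the mean inhibition across every tested compound plus 3 SD, cut at about 22% in these data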;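 note: 0% = DMSO only wells and the 100% control is not disclosed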
Beta2AR agonist: beta2AR agonists driving receptor internalization, primary screen, cell-based, FAP fluorogen, flow cytometry | Am2.2-beta2AR cells | response, % (no concentration beside the values) | 340,000 compounds, 0.43% hits | Beta-2 adrenergic receptor (Homo sapiens), P07550;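 active = response above a set limit, near 3 SD of response in nonfluorescent compounds, cut at about 42% in these data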
TLR9-MyD88 block: inhibitors of TLR9-MyD88 association in cells, primary screen, cell-based, CHO, BLA complementation, fluorescence; CCF4 FRET ratio; AID 504734, 2011; Toll-like receptor 9 (Homo sapiens) + Myeloid differentiation primary response protein …; 340,000 compounds, 0.21% hits; inhibition, % at 4.98 µM;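 active = inhibition above the mean over all tested compounds plus 3 SD, cut at about 21% in these data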;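 note: 0% = DMSO only wells and 100% = clavulanate BLA inhibitor control wells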
NOD2 RIPK2 PPI: NOD2-RIPK2 binding disruptors in cells, primary screen, fluorescence, CHO cells, BLA complementation; Receptor-interacting serine/threonine-protein kinase 2 (Homo sapiens), O43353; CCF4 ratio; inhibition, % at 4.98 µM; 360,000 compounds, 0.38% hits; AID 624267, 2012; in the data active = inhibition above about 21%;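 note: 0% = vehicle only and 100% = reference blocker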
NTR1 agonist: agonists of human NTR1, primary screen, imaging, U2OS cells, beta-arrestin-GFP, high content; NTR1-U2OS beta-arrestin-GFP spot imaging, agonist mode; activation, % at 20 µM; Neurotensin receptor type 1 (Homo sapiens), P30989; 330,000 compounds, 0.17% hits;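 active = activation at or above 40% of the spot to cytoplasm intensity ratio, with at least 20 cells analyzed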;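 note: 0% = DMSO without peptide and 100% = 100 nM NTR1 peptide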
The depositor's hits bear a star; nt = not tested or not shown.

SMILES | TLR4-MyD88 BLA | ABHD5 PLIN5 PPI | Beta2AR agonist | TLR9-MyD88 block | NOD2 RIPK2 PPI | NTR1 agonist
Cc1noc(-c2ccccc2)c1NC(=O)Nc1ccc2nc([C@H]3C[C@H](O)[C@@H](CO)O3)[nH]c2c1 | nt | -8 | nt | nt | -12 | nt
O=C1ON=C(c2ccccc2)/C1=C/c1ccco1 | 20 | 18 | 58* | -1 | 0 | 4
CCOC(=O)c1[nH]c(=S)[nH]c1C | nt | -7 | -8 | -10 | -5 | nt
COc1ccc(C(=O)N=c2sc3c(C)ccc(OC)c3n2C)cc1OC | nt | 16 | 47* | 4 | 0 | 14
c1ccc(SSc2ccccn2)nc1 | nt | 35* | 11 | 2 | 2 | 2
CC1CCCCC1NC(=O)COC(=O)CN1C(=O)c2ccccc2C1=O (centres undefined) | nt | -3 | -10 | 2 | 8 | -1
Cc1ccc(NC(=O)Cc2sc(C)nc2-c2ccc(C)cc2)cc1 | -15 | 0 | -3 | -3 | -2 | -2
COc1ccc(CCNC(=O)c2cccs2)cc1OC | 5 | 7 | 2 | -5 | 0 | 1
CC(C)C[C@@H]1Cc2[nH]c(=S)[nH]c(=O)c2[C@H](C)O1 | nt | -3 | nt | nt | -9 | nt
CC1=CCC[C@@H]2[C@]3(CC/C(=C/CO)CO)CO[C@@]2(C1)[C@@H](O)C[C@H]3C | nt | 4 | nt | nt | -2 | nt
CCCCCc1cc(=O)oc2c(C(CCN3CCCC3)c3cc(OC)c(OC)c(OC)c3)c(OC)cc(OC)c12 (centres undefined) | nt | 18 | 20 | 0 | 2 | 37
COC(=O)Cn1cc(/C=N/NC(=O)COc2cccc3cccnc23)c2ccccc21 | -4 | 6 | 48* | -3 | 6 | 2
N#C/C(=C/c1ccc(N2CCCCCC2)o1)c1ccc(F)cc1 | 2 | 71* | -157 | 24* | 39* | 4
C=CCCCCCCCCc1nc(SCC(C)=O)n[nH]1 | nt | -4 | -1 | 7 | -17 | 0
COc1ccccc1-n1c(SCC(=O)NCc2ccc3c(c2)OCO3)nc2cc([N+](=O)[O-])ccc21 | 8 | 23* | 10 | -18 | 0 | 23
CCCCn1c(N)c(N(CCOC)C(=O)CCN2C(=O)C3CC=CCC3C2=O)c(=O)[nH]c1=O (centres undefined) | nt | 8 | 4 | 14 | -1 | nt
CCOC(=O)c1c(NC(=O)COc2ccccc2C#N)sc2c1CC(C)(C)NC2(C)C | nt | 4 | 5 | -3 | -5 | -2
COc1ccc(CN2C[C@@H](CO)O[C@@H](n3cnc4c(NCCO)ncnc43)C2)cc1 | nt | 0 | nt | nt | 0 | nt
CSc1ccc(Cn2c(C)c(C(=O)NCc3cccc(C(F)(F)F)c3)sc2=O)cc1 | nt | -8 | nt | nt | 6 | nt
Cc1cccc(OCC(=O)NCC(=O)N/N=C/c2cc(Br)cc(Br)c2O)c1 | nt | 4 | 9 | 13 | -2 | 52*
COc1cc(/C=C2\CCC/C(=C\c3ccc(O)c(OC)c3)C2=O)ccc1O | nt | 10 | 43* | -2 | 4 | 56*
COc1ccc2[nH]c(=O)cc(C(=O)O)c2c1 | -6 | 9 | -2 | -4 | 2 | 2
O=C1/C(=C/c2ccco2)Oc2c1ccc(O)c2CN1CCCCC1 | 7 | 8 | -7 | -4 | 4 | 0
N=c1n(CCN2CCCCC2)c2ccccc2n1CC(=O)c1ccc(Cl)c(Cl)c1 | nt | 22* | 29 | nt | -6 | 9
Nc1ccc2c(c1)C(=O)C(=O)c1ccccc1-2 | -14 | 14 | 81* | 9 | 16 | -1
SMILES | TLR4-MyD88 BLA | ABHD5 PLIN5 PPI | Beta2AR agonist | TLR9-MyD88 block | NOD2 RIPK2 PPI | NTR1 agonist
COc1ccc(OC)c(NC(=O)Nc2nnc([C@H]3C[C@H](O)[C@@H](CO)O3)s2)c1 | nt | 4 | nt | nt | 8 | nt
Cc1cc(C)c(NC(=O)Cn2c(=O)n(Cc3ccco3)c(=O)c3ccccc32)c(C)c1 | 6 | 43* | -5 | 1 | -1 | 0
C#CCOCCOCCOCCNc1nc(N2CCN(C(=O)CCCCCCCCCCNC(=O)[C@H]([C@@H](C)CC)n3cc(CCCCN=C(N)N)nn3)CC2)nc(N2CCN(C(=O)CCCCCCCCCCNC(=O)[C@@H]([C@H](C)O)n3cc(C)nn3)CC2)n1 | nt | 56* | 104* | -3 | 41* | 9
Cc1ccc(S(=O)(=O)N(C(=O)c2ccncc2)c2ccc(OC(=O)c3ccncc3)c3ccccc23)c(C)c1 | 2 | 33* | 5 | 12 | 17 | -1
CCC(CC)C(=O)N(C)c1c(C)nc2c(OCc3ccc(F)c(F)c3)cccn12 | nt | -2 | nt | nt | -5 | nt
CN(CCc1ccccc1)c1cc2c(c3c1ccn3C)C1CCC2C1 (centres undefined) | nt | -31 | nt | nt | -14 | nt
O=C(O)c1ccccc1C(=O)NCc1ccccc1 | 7 | -4 | 6 | -2 | -6 | -1
Clc1ccc2c(SCC3CO3)c3ccccc3nc2c1 (centres undefined) | nt | -17 | 82* | -7 | -15 | nt
CCOC(=O)C(=O)N(C)c1c(CC)nc2c(OCc3cc(Cl)cc(Cl)c3)cccn12 | nt | 7 | nt | nt | -10 | nt
CCCCn1c(=NC(=O)c2ccco2)c(C(=O)OCC)cc2c(=O)n3ccccc3nc21 | -3 | 28* | -3 | -10 | -11 | 5
O=C1C(Nc2ccc(O)cc2)=C/C(=N/S(=O)(=O)c2cccs2)c2ccccc21 | -22 | -4 | 61* | -5 | -3 | nt
CC(C)C(=O)N(c1ccc2oc(=O)sc2c1)S(=O)(=O)c1cccs1 | 10 | 30* | 2 | -5 | 1 | 1
CCCCNc1c(-c2ccc(SC(C)CC)cc2)nc2cnccn12 (centres undefined) | nt | -7 | -31 | 54* | 69* | 33
CN=c1scc(-c2cccs2)n1/N=C/c1ccc(O)c(O)c1O | 2 | -13 | 106* | 0 | 8 | 9
COc1ccc(CN=C2NN=C(c3ccc(Cl)cc3)CS2)cc1 | 6 | -11 | -4 | -2 | 4 | 2
CCn1c(C)cc(/C=C2/NC(=O)N(Cc3ccccc3F)C2=O)c1C | -11 | -4 | 5 | 6 | -9 | -2
C#CCOCCOCCOCCNc1nc(N2CCN(C(=O)CCCCCCCCCCNC(=O)[C@H](CCCCN)n3cc(C[C@@H](C)CC)nn3)CC2)nc(N2CCN(C(=O)CCCCCCCCCCNC(=O)[C@@H]([C@H](C)O)n3cc(C)nn3)CC2)n1 | nt | 53* | 77* | 15 | 35* | 4
CC(=O)c1ccc(NS(=O)(=O)c2ccc(C)cc2)cc1 | 15 | -1 | 8 | 7 | -1 | -1
C#CCOCCOCCOCCNc1nc(N2CCN(C(=O)CCCCCCCCCCNC(=O)[C@@H](CCSC)n3cc(CCO)nn3)CC2)nc(N2CCN(C(=O)CCCCCCCCCCNC(=O)[C@H](CCCN=C(N)N)n3cc(C[C@@H](C)CC)nn3)CC2)n1 | nt | 64* | 58* | -1 | 41* | 8
CCN(CC)c1ccc(C(=O)NNC(=O)CCl)cc1 | -6 | -2 | 3 | -1 | -3 | 0
